The campaign covered roughly 2,400 compounds. About 360 (15%) were called active. Another 5% or so got no clear call; they are omitted.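 Rule for the calls: active = falling-signal curve with half-maximal concentration at or below ten times the top tested dose; inconclusive = flat fit at 30 to 70% inhibition, or poor fit; inactive = signal rise, flat within 30%, or potency beyond limit.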 Not all results are given here. Potency and affinity values are given separately.
assay: dox-induced RFP signal loss in R4-3T3 cells – cell-based, NIH3T3 R4, HSE-GFP and Tet-On RFP, cherry-pick, set 3, dose response (AID 493085); conditions: NIH3T3 R4 HSE-GFP/Tet-RFP reporter, fluorescence, 48 h; series mostly up to 19.5 µM; activity change, negative = inhibition: at the top concentration;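 note: cells heat shocked 2 h at 42 °C with doxycycline to induce reporters; 0% = neutral control wells and -100% = didemnin B control at 400 nM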

Activity change, negative = inhibition, inactive:
CCCCn1c(=O)n(CC(=O)Nc2c(CC)cccc2CC)c(=O)c2c1nc(CO)n2CCC 6.15%
CCOC(=O)Cn1c(CN2CCN(c3cccc(Cl)c3)CC2)nc2c1c(=O)[nH]c(=O)n2C -12.4%
Cc1[nH]n(-c2ccccc2)c(=S)c1C=Nc1cccc([N+](=O)[O-])c1 -1.4%
CCOc1ccc(/C(O)=C2/C(=O)C(=O)N(CCCn3ccnc3)C2c2cccs2)cc1Cl (configuration not stated) 1.41%
Cc1ccc(S(=O)(=O)N2CCN(C(=O)c3cccc(F)c3)CC2)cc1 -8.47%
O=C(O)c1cc(-c2cccc3ccccc23)nc2ccccc12 -4.24%
Cc1nc(NC(C)c2ccccc2)sc1C(=O)Nc1ccccc1 (configuration not stated) 9.94%
CC(C)Sc1nc2sccc2c(=O)n1-c1ccccc1 11.3%
COc1cccc(C(=O)Nc2ccc(NC(=O)C3CC=CCC3C(=O)O)cc2)c1 (configuration not stated) 0.016%
CC(C)CN(CC(C)C)C(=S)NC1CCCCC1 -6.14%
O=[N+]([O-])c1ccc(N2CCN(Cc3ccc4c(c3)OCO4)CC2)nc1 -8.55%
COc1ccccc1NC(=O)c1ccc([N+](=O)[O-])o1 57.8%
COc1cc(C(=O)Nc2ccccc2NC(=O)c2cc(OC)c(OC)c(OC)c2)cc(OC)c1OC 2.37%
O=C(NCc1ccc2c(c1)OCO2)c1cc2c(s1)CS(=O)(=O)C2 -6.5%
Cc1c(C(=O)NCc2ccc3c(c2)OCO3)sc2nc(-c3ccccc3)cn12 -10%
Cc1cccc(NC(=O)CN2C(=O)N/C(=C/c3cc(C)n(C(C)C)c3C)C2=O)c1 -10.4%
CCn1c(COc2ccc(C)cc2)nnc1SCC(=O)Nc1ccc2c(c1)OCCO2 -7.64%
COc1ccccc1Nc1nc(NCCCN(C)C)nc(N)c1[N+](=O)[O-] -1.84%
CCN(C(=O)Cn1c([N+](=O)[O-])cnc1C)c1ccccc1 -16.7%
CC(C)(C)c1cnnn1-c1ccc(C(=O)CCl)cc1 3.34%
CC1(C)CC(=O)C2=C(C1)N(c1ccc(F)cc1)C(=O)CC2c1ccccc1 (configuration not stated) -4.86%
O=C(COC(=O)c1cnccn1)Nc1ccc(Cl)cn1 -5.03%
Cc1cc(C(=O)CSc2nnc3ccccn23)c(C)n1-c1ccccc1 0.992%
Cc1cc(C(=O)COC(=O)C2CC2)c(C)n1-c1ccc(F)cc1 4.63%
COc1ccc(C(=O)CSc2nc(C)cc(=O)[nH]2)cc1C -1.45%
CC1C=Cc2ccccc2N1C(=O)c1ccccc1 (configuration not stated) -3%
O=C(OCCN1CCN(c2ncc(C(F)(F)F)cc2Cl)CC1)c1ccc(Cl)cc1 -3.94%
CCN1CCN(c2cc(C)c3cc(NC(=S)N4CCCC(C)C4)ccc3n2)CC1 (configuration not stated) 6.67%
COc1cccc(CC2(CO)CCN(S(=O)(=O)c3ccc(OC)cc3OC)CC2)c1 1.79%
CC(C)CC(C(=O)Nc1cccc(O)c1)N1C(=O)c2ccccc2C1=O (configuration not stated) -0.424%
COCCN(C(=O)COC(=O)/C=C/c1ccc(C(F)(F)F)cc1)c1c(N)n(Cc2ccccc2)c(=O)[nH]c1=O 4.7%
Cc1ccccc1OCC(=O)OCC(=O)c1ccc(-c2ccccc2)cc1 -2.21%
Cc1ccccc1OCC(=O)Nc1ccc([N+](=O)[O-])cc1 -3.6%
CN(Cc1ccccc1)C(=O)CCn1c(=O)oc2ccccc21 -5.05%
Cc1ccc(S(=O)(=O)NC(C)(C)CSc2nncn2N)cc1 -12.4%
CC1(C)C=C2C(=NN(c3ccccc3)C(N)=C2C#N)CO1 0.55%
Fc1ccc(-n2cc(CNCCc3ccccn3)c(-c3ccccc3Cl)n2)cc1 6.35%
O=C(CCl)Nc1ccccc1C(=O)c1ccccc1 -3.67%
O=C(CN1CCN(C(=O)c2ccccc2)CC1)Nc1ncc(Br)cc1Br -7.04%
O=C(OCc1cc(=O)n2cc(Br)ccc2n1)C1COc2ccccc2O1 (configuration not stated) -10.6%
COc1ccc(CN(CCCN2CCOCC2)C(=O)Nc2cccc(Cl)c2)cc1OC 35.5%
CCOC(=O)Cc1cnc(NC(=O)c2ccccc2)s1 -10.8%
CCOC(=O)c1sc(NC(=O)Nc2ccccc2F)nc1C -5.42%
CN1CCN(c2ccc(NC(=O)c3ccc4ccccc4c3)cc2)CC1 5.25%
COc1ccc(C(C)NC(=S)NC2CCCCC2)cc1OC (configuration not stated) 17%
COc1ccc(C(C(=O)NC2CCCCC2)N(C(=O)CCl)c2cccc(Cl)c2)cc1 (configuration not stated) 54%
Cc1ccc(Cn2c(=N)n(CC(=O)c3ccccc3)c3ccccc32)cc1 -8.55%
CCCCSC1=C(C#N)C(c2ccccc2C)CC(=O)N1 (configuration not stated) -0.422%
O=C(CCc1ccccc1)Nc1cccc([N+](=O)[O-])c1 -1.97%
Cc1nc(-c2ccc(Cl)cc2)sc1C1(C)CC(c2ccc(Cl)cc2)=NO1 (configuration not stated) 5.7%
CN(C)c1nc(OCCNC(=O)COc2ccc(Cl)cc2Cl)nc(N(C)C)n1 -11.4%
Cc1cccc(C(=O)NC2CCN(C(=O)Nc3ccc(F)cc3)CC2)c1 -0.23%
C[n+]1c(/C=C/c2ccc3c(c2)OCO3)ccc2ccccc21 -0.328%
CCc1cc(C(=O)NCC(C)(C)N2CCOCC2)sc1C -5%
CCOc1ccc(NC(=O)c2cccnc2C(=O)O)cc1 3.13%
CCOC(=O)c1ccc(NC(=O)NS(=O)(=O)c2ccc(C)cc2)cc1 3.23%
N=C1C(c2nc3ccccc3[nH]2)=C(O)CN1c1ccc(CC(=O)O)cc1 13%
O=C(O)c1ccc(N2C(=O)CC(N3CCN(c4cccc(C(F)(F)F)c4)CC3)C2=O)cc1 (configuration not stated) 1.6%
O=C(NNc1nc2ccccc2s1)Nc1ccccc1 -0.841%
COc1ccccc1Nc1ccc2nonc2c1[N+](=O)[O-] -4.82%
Cn1ccnc1Sc1cc(NCCCO)c([N+](=O)[O-])c2nonc12 -89.6%
COc1ccc(NC(=S)Nc2ccc(Oc3ccccc3)cc2)cc1 11.4%
Cc1c(O)ccc2c(CC(=O)N[C@@H](Cc3ccc(O)cc3)C(=O)O)cc(=O)oc12 -0.067%
Cc1cc(=O)oc2c(C)c(OC(C)C(=O)NCCCN3CCOCC3)ccc12 (configuration not stated) 0.097%
Cc1cc(NC(=O)COc2coc(CN3CCN(c4ccccc4F)CC3)cc2=O)no1 -3.4%
CCOC(=O)c1cc(C#N)c(NCc2ccccc2)nc1C -8.53%
Cc1ccc(S(=O)(=O)CCC(=O)Nc2ccc(Br)cc2)cc1 -18.7%
O=C(O)c1cc(S(=O)(=O)Nc2ccc3c(c2)OCCO3)c(Cl)cc1Cl -9.48%
COc1ccc(OC)c(NC(=S)NCc2cccnc2)c1 -11%
CCc1ccc(-c2nc(CS(=O)CC(=O)NCc3cccnc3)c(C)o2)cc1 (configuration not stated) -5.61%
COc1ccc(OC)c(NC(=O)CSc2nc3ccccc3cc2Cc2ccccc2)c1 2.64%
COc1ccc(N(CC(=O)NCc2ccc(F)cc2)C(=O)Cn2nnc(-c3ccc(C)o3)n2)cc1OC 3.23%
O=C(Cn1cnc2c(nnn2Cc2ccc(Cl)cc2)c1=O)N1CCCc2ccccc21 -4.06%
CCN(c1ccccc1)S(=O)(=O)c1ccc(Cl)c(C(=O)N(CC2CCCO2)C2CCS(=O)(=O)C2)c1 (configuration not stated) -4.73%
O=C(O)c1csc(-c2ccccc2)n1 2.65%
Cc1cc(/C=C2\SC(=S)N(Cc3ccco3)C2=O)c(C)n1-c1ccccc1 -3.22%
Cc1cc(C(=O)CN2CCC(C)CC2)c(C)n1-c1ccccc1F 3.3%
c1ccc(-c2nn[nH]n2)nc1 0.524%
O=C(CCCNC(=O)/C(=C\c1ccccc1F)NC(=O)c1ccccc1)OCc1ccccc1 12.5%
COc1ccc(C)cc1S(=O)(=O)Nc1cc2c3c(c1)CCC(=O)N3CCC2 4.91%
COc1ccccc1NS(=O)(=O)c1ccc(C)c(C(N)=O)c1 2.29%
CN(C)c1ccc(-c2nc3n(n2)C(c2cccnc2)C2=C(CC(C)(C)CC2=O)N3)cc1 (configuration not stated) 8.15%
CCCn1c2ccccc2c2nnc(SCc3[nH]c(=O)[nH]c3C(=O)CCCCC(=O)OCC)nc21 -4.05%
CC(=O)NC(c1ccc(C)cc1)c1cc(Cl)c2cccnc2c1O (configuration not stated) 9.24%
Oc1c(CN2CCOCC2)cc(COCc2ccccc2)c2cccnc12 94.7%
Cc1cccc(NCc2ccc(O)c3ncccc23)c1C -5.05%
Cn1ncc([N+](=O)[O-])c1C(=O)Nc1ccccc1Cl -12.2%
CCN1C(=O)C(CC(=O)Nc2ccc(OC)cc2)N(Cc2ccc3c(c2)OCO3)C1=S (configuration not stated) -0.998%
Cc1cc(N=Nc2ccc(Cl)cc2)cc(CN2CCCC2)c1O -0.088%
COc1ccc(C(=O)NC(=S)N2CCNC(=O)C2CC(=O)OC(C)C)cc1 (configuration not stated) -8.04%
CCOC(=O)c1c(C)[nH]c(C(=O)COC(=O)C2=NNC(=O)CC2)c1C 9.83%
O=C(O)c1cc(S(=O)(=O)N(Cc2ccccc2)c2ccccc2Cl)ccc1Cl -9.49%
O=C(Nc1cccnc1)c1coc(=O)c2ccccc12 0.689%
CC(C)c1ccc(NC2(C#N)C(=O)Nc3ccccc32)cc1 (configuration not stated) -4.73%
O=C1SCC(c2ccccc2)=NN1Cc1ccccc1 5.45%
CCOc1ccc(-n2c(O)c(/C=N/Nc3nnc(C)c(=O)[nH]3)c3ccccc3c2=O)cc1 3.96%
CCOc1ccc(NCc2nnc(SCC(=O)Nc3cc(C)on3)n2-c2ccc(OC)cc2)cc1 2.07%
CCOC(=O)c1cccc(NC(=O)CCS(=O)(=O)c2ccc(Br)s2)c1 -1.87%
CC(OC(=O)CN1C(=O)c2ccccc2C1=O)C(=O)NC1CCCCC1C (configuration not stated) 15.5%
COC1CCCN(C(=O)c2ccc(OC3CCN(CCc4ccccc4)CC3)cc2)C1 (configuration not stated) -0.07%
O=C(CCN1C(=O)/C(=C/c2ccc(F)cc2)SC1=S)NCCCn1ccnc1 -9.6%
Cn1nc(N)c2c(-c3ccccc3)c(C#N)c(N)nc21 7.3%
Cc1c(NC(=O)C2CC(c3ccc(F)cc3)=NO2)c(=O)n(-c2ccccc2)n1C (configuration not stated) -8.64%
Cc1ccc(N=C2NC(=O)/C(=C\c3cccs3)S2)cc1C 9.6%
O=C(NCc1ccccc1C(F)(F)F)C12CN(Cc3ccccc3)CC1C(c1ccc([N+](=O)[O-])cc1)=NO2 (configuration not stated) 3.54%
COC(=O)c1cc(S(=O)(=O)NCc2ccc(F)cc2)cn1C -5.9%
COc1ccc(CNC(=O)CCCNC(=O)c2ccc(Cl)cc2)cc1OC -0.28%
